For experiment [1], the target named is Retinoic acid receptor RXR-alpha (Homo sapiens) (UniProt P19793). As to the kind of experiment: qHTS assay to identify small molecule agonists of the RXR signaling pathway (AID 1159527; calls by dose curve; note: nearly all actives have a fitted effect of over 35% in size). Summed up: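 Reporter activation is measured as beta-lactamase activity via FRET substrate cleavage (emission 460/530 nm) in HEK 293T cells expressing an RXR-alpha-driven bla construct, following 16 hr compound exposure at 37 C.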
A general note: qHTS replaces the single test concentration by a dilution series.

A short description of experiment [2]: qHTS assay to identify small molecule agonists of the RXR signaling pathway - cell viability counter screen (AID 1159529). Note: series mostly up to about 77 µM; nearly all actives have a fitted effect of over 50% in size. Summed up:
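Tox21 10K compounds were tested for cytotoxicity against GeneBLAzer RXR-alpha HEK 293T cells grown in 2% charcoal-stripped FBS. Exposure lasted 16 hr at 37 C, 5% CO2; viability read by CellTiter-Glo luminescence.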

The nature of experiment [3]: qHTS assay to identify small molecule antagonists of the retinoid acid receptor (RAR) signaling pathway - cell viability counter screen (AID 1159551). Note: nearly all actives have a fitted effect of over 35% in size. Summed up:
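C3RL4 RARE-luciferase cells, 1,000/well, incubated overnight, then dosed with compound plus 1 uM retinol (final). After 6 hr at 37 C, viability read by CellTiter-Glo ATP luminescence following 30 min at room temperature.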

Experiment [4] is described as follows: qHTS assay to identify small molecule antagonists of the retinoic acid receptor (RAR) signaling pathway (AID 1159552; note: nearly all actives have a fitted effect of over 50% in size). Summed up: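 Overnight-plated C3RL4 reporter cells get compound, then retinol to 1 uM final; plates sit 6 hr at 37 C, 5% CO2. A luciferase reagent is added and light output recorded after 30 min at room temperature.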
Experiment [5] is described as follows: qHTS assay to identify small molecule agonists of the retinoic acid receptor (RAR) signaling pathway (AID 1159553). Summed up:
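C3RL4 RARE-luciferase cells were seeded at 1,000/well and grown overnight at 37 C, then exposed to compounds for 6 hr at 37 C, 5% CO2. Luciferase reagent was added and luminescence was read after 30 min at room temperature.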

A short description of experiment [6]: qHTS assay to identify small molecule antagonists of the estrogen related receptor (ERR) signaling pathway from Tox21 library - cell viability counter screen (AID 1224834). Note: nearly all actives have a fitted effect of over 30% in size. An outline of the steps:
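ERR reporter cells, 2,000 per well, rested 6 h, then exposed to compound in DMSO for 17.5 hours at 37 C. Viability read as fluorescence after 30 min with CellTiter-Fluor.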

The target in experiment [7] is Luciferin 4-monooxygenase (Photinus pyralis) (UniProt P08659). Kind of experiment: qHTS assay to identify small molecule inhibitors of firefly luciferase (AID 1224835). Note: nearly all actives have a fitted effect of over 25% in size. Note: potency is the fitted concentration of half-maximal effect. An outline of the steps: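 Quantitative HTS format; KM concentrations of both substrates. Purified P. pyralis FLuc activity quantified from luminescence images.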
A short description of experiment [8]: qHTS assay to identify small molecule agonists of the constitutive androstane receptor (CAR) signaling pathway - cell viability counter screen (AID 1224836). Note: series mostly up to about 92 µM; nearly all actives have a fitted effect of over 45% in size. An outline of the steps: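 Fluorescence from CellTiter-Fluor indicates live cells after 23 h exposure. The human hepatoma line expresses hCAR and a CYP2B6-2.2kb reporter. Incubation medium contains 0.75 uM PK11195 (final).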

Experiment [9] can be described thus: qHTS assay to identify small molecule antagonists of the constitutive androstane receptor (CAR) signaling pathway - cell viability counter screen (AID 1224837). Note: series mostly up to about 92 µM; nearly all actives have a fitted effect of over 45% in size. An outline of the steps: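 HepG2 cells stably carrying hCAR and CYP2B6-2.2kb reporter, stimulated with 50 nM CITCO and compounds at 15 concentrations for 23 h at 37 C. Viability measured by CellTiter-Fluor fluorescence.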

Experiment [10] deals with Nuclear receptor subfamily 1 group I member 3 (Homo sapiens) (UniProt Q14994). Kind of experiment: qHTS assay to identify small molecule antagonists of the constitutive androstane receptor (CAR) signaling pathway (AID 1224838). Note: nearly all actives have a fitted effect of over 40% in size. Summed up: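 HepG2 cells stably carrying hCAR and a CYP2B6-2.2kb luciferase reporter, seeded 4 hrs before compound (15 concentrations). Stimulated with 50 nM CITCO for 24 hr at 37 C. ONE-Glo luminescence read after 30 min at room temperature.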

For experiment [11] the target is unchanged. Kind of experiment: qHTS assay to identify small molecule agonists of the constitutive androstane receptor (CAR) signaling pathway (AID 1224839). Note: series mostly up to about 92 µM; nearly all actives have a fitted effect of over 15% in size. An outline of the steps:
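Stable hCAR/CYP2B6-2.2kb HepG2 line in DMEM with 10% FBS; compounds (15 concentrations) and 0.75 uM PK11195 final, 24 h at 37 C/5% CO2, then ONE-Glo luminescence after 30 min.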

Experiment [12] is described as follows: qHTS assay to identify small molecule antagonists of the estrogen related receptor signaling pathway with the pleiotropic PPARgamma coactivator (PGC) from Tox21 10K library - cell viability counter screen (AID 1224840; active = well fitted cell-killing curve with a large enough effect in the repeat runs, not every such curve was filed as active; note: nearly all actives have a fitted effect of over 40% in size). An outline of the steps: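 PGC/ERR cells (2,000/well) plated 6 h, then compound-treated for 17.5 h at 37 C. Viability measured by CellTiter-Fluor fluorescence after 30 min at 37 C, multiplexed with the pathway assay.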

Experiment [13] deals with Thyrotropin receptor (Homo sapiens) (UniProt P16473). Kind of experiment: qHTS assay to identify small molecule agonists of the thyroid stimulating hormone receptor (TSHR) signaling pathway (AID 1224843; calls by dose curve; note: nearly all actives have a fitted effect of over 45% in size). An outline of the steps:
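TSHR-expressing HEK293 cells (800 per well) were exposed to compounds for 30 min at room temperature. cAMP was then detected by HTRF competition with cAMP-d2 and anti-cAMP cryptate, read after 1 h at room temperature. Fifteen concentrations, triplicate.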

Experiment [14] is described as follows: qHTS assay to identify small molecule agonists of the hypoxia (HIF-1) signaling pathway - cell viability counter screen (AID 1224844; calls by dose curve; note: nearly all actives have a fitted effect of over 50% in size). Summed up:
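HRE-bla ME-180 cells, 2,000/well in 0.5% dialyzed FBS medium, treated 17 h at 37C with compounds. Viability read in the same wells as the bla reporter, by CellTiter-Glo luminescence after 30 min at room temperature.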

Experiment [15] in a line: qHTS assay to identify small molecule agonists of H2AX (AID 1224845; active = well fitted activation curve with a large enough effect in the signal ratio in the repeat runs, not every such curve was filed as active; the % refers to the signal ratio). Summed up:
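Wild-type CHO-K1 cells plated overnight, then exposed 3 hr at 37C to compounds at 15 concentrations (0.76% DMSO). Lysed, then HTRF anti-pH2AX(S139)-cryptate/anti-H2AX-d2 detection after 24 hr at room temperature; emissions 665 and 620 nm.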

Experiment [16] in a line: qHTS assay to identify small molecule agonists of the hypoxia (HIF-1) signaling pathway (AID 1224846; active = well fitted activation curve with a large enough effect in the signal ratio in the repeat runs, not every such curve was filed as active; the % refers to the signal ratio). An outline of the steps: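 HRE-bla ME-180 beta-lactamase reporter cells in medium with 0.5% dialyzed FBS, pre-incubated 5 h then exposed to compounds 17 h at 37C, 5% CO2; reporter induction read with CCF4-AM FRET substrate.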
Experiment [17] is described as follows: qHTS assay to identify small molecule agonists of H2AX - cell viability counter screen (AID 1224847; calls by dose curve; note: top concentration of the series differs between compounds; nearly all actives have a fitted effect of over 30% in size). Summed up: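 Viability of CHO-K1 (wild type) cells after 3 hr compound exposure was measured by CellTiter-Glo luminescence.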
A short description of experiment [18]: qHTS assay to identify small molecule antagonists of the estrogen related receptor signaling pathway with the pleiotropic PPARgamma coactivator (PGC) from Tox21 10K library (AID 1224841; call rule not given here; note: series mostly up to about 92 µM; actives are mostly falling curves and most rising ones were filed inactive; nearly all actives have a fitted effect of over 50% in size). Summed up:
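PGC/ERR cell line, 2,000 cells/well, pre-incubated 6 hours at 37 C, then exposed to compounds for 18 hours at 37 C; luciferase read with One-Glo luminescence after 30 min at room temperature.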

The nature of experiment [19]: qHTS assay to identify small molecule agonists of the estrogen related receptor signaling pathway with the pleiotropic PPARgamma coactivator (PGC) from Tox21 10K library (AID 1224842). Note: nearly all actives have a fitted effect of over 15% in size. An outline of the steps: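 PGC/ERR reporter cells (NTP line) were seeded 2,000 per well, rested 6 h at 37 C/5% CO2, then pin-dosed with compounds in DMSO for 18 h at 37 C; luciferase read by One-Glo luminescence after 30 min at room temperature.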

Experiment [20] in a line: qHTS assay to identify small molecule antagonists of the estrogen related receptor (ERR) signaling pathway from Tox21 library (AID 1224848). Note: nearly all actives have a fitted effect of over 50% in size. An outline of the steps: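 Cells: ERR line, 2,000/well; 6 h preincubation 37 C/5% CO2. Cpd in DMSO via pin tool; 18 h, 37 C. ONE-Glo, 30 min RT, luminescence.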

The structures appear in SMILES notation. Records with an inconclusive call do not appear. Unmarked numbers belong to inactive results. The source made the active and inactive calls. Unless noted, calls come from the whole dose curve; as a rule, active = well fitted curve in the direction sought with a large enough effect in the repeat runs; inconclusive = weak or mixed curves; inactive = no such curve, though single readings can be large; an effect the other way counts as inactive or inconclusive.

The text below walks through data of PubChem BioAssay (Tox21).

Nuclear receptor subfamily 1 group I member 3 (Homo sapiens), sequence (Q14994 whole entry, looked up): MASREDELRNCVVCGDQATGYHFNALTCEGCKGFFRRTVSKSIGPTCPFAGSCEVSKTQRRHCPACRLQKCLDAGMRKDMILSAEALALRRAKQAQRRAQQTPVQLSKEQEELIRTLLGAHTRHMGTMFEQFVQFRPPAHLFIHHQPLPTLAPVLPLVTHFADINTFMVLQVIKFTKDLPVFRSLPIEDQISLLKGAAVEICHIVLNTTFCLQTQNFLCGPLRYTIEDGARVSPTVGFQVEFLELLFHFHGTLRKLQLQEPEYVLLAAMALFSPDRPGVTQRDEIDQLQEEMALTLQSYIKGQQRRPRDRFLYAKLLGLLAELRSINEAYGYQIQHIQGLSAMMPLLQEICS
Luciferin 4-monooxygenase (Photinus pyralis), sequence (P08659 whole entry, looked up): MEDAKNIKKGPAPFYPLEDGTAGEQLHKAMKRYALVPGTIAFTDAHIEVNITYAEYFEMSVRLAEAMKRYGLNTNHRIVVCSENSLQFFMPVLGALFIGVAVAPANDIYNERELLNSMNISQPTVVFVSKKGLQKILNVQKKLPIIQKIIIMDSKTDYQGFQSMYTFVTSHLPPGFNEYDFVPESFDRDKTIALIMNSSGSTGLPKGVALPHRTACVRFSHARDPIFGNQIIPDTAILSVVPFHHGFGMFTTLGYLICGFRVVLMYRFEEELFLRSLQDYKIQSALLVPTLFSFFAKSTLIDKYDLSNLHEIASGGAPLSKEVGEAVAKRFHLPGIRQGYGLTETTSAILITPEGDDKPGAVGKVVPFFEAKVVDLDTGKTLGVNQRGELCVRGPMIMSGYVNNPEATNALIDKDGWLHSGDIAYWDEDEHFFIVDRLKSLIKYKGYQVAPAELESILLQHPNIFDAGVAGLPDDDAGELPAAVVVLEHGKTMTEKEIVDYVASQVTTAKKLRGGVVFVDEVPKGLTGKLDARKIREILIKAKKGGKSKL
Retinoic acid receptor RXR-alpha (Homo sapiens), sequence (P19793 whole entry, looked up): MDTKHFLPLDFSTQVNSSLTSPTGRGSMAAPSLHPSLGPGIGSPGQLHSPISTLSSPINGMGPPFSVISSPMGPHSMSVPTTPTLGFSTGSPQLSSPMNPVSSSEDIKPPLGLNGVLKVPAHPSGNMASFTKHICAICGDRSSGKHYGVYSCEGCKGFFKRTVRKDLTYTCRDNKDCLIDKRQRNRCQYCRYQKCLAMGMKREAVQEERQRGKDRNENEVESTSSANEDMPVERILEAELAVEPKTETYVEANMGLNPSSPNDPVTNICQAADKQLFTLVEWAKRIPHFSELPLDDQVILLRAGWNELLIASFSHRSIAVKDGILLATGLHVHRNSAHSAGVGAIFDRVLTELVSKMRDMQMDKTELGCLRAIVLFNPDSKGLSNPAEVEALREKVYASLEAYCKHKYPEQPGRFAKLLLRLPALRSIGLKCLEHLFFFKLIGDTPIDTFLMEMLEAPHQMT
Thyrotropin receptor (Homo sapiens), sequence (P16473 whole entry, looked up): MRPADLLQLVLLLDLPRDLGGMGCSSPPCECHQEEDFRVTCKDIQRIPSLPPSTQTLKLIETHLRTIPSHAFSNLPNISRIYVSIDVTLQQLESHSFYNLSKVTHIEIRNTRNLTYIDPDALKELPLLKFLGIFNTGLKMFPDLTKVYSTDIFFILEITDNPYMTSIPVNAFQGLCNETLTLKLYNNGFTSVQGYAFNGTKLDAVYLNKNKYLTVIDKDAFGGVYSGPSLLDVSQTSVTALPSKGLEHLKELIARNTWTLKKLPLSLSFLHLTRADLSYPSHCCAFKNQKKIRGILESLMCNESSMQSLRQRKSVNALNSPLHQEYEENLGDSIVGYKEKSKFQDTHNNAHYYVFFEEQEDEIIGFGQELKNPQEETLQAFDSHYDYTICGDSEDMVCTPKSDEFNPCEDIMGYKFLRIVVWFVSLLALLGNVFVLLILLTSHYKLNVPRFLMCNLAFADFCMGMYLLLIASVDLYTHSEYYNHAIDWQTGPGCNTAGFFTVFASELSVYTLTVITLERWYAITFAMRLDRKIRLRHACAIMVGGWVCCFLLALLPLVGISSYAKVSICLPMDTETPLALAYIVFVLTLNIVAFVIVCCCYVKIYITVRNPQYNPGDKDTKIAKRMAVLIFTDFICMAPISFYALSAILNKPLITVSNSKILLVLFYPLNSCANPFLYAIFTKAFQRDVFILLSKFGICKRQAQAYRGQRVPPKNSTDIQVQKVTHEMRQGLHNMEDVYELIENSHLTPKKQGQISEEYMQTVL

Take `N#Cc1ccccc1O`: the Potency entry in [1], in [5], in experiment [7], in [10] and in experiment [11] was “inactive” in each case. Also, the outcome in [2], in experiment [3], in experiment [4], in experiment [6], in [8] and in experiment [9] was inactive. In addition, the outcome in [12], in experiment [13], in [14], in experiment [15] and in experiment [16] was inactive.
Regarding `Cn1c(=O)c2c(ncn2CCO)n(C)c1=O`, the Potency result in experiment [1], in experiment [5], in experiment [7], in experiment [10] and in experiment [11] was “inactive” each time. Further, the result in experiment [2], in experiment [3], in experiment [4], in experiment [6], in experiment [8] and in experiment [9] was inactive. Besides, the call in experiment [12], in experiment [13], in experiment [14], in [15] and in experiment [17] was inactive.
Regarding `CCOCCOCC`, the Potency result in experiment [1], in [5], in experiment [7], in [10] and in experiment [11] was “inactive” in each case. The outcome in experiment [2], in [3], in experiment [4], in experiment [6], in [8] and in experiment [9] was inactive. Further, the compound was called inactive in experiment [12], in [13], in experiment [14], in [15], in experiment [16] and in experiment [17].
With `CC/C=C\CCOC(=O)c1ccccc1O`, the Potency entry in [1], in experiment [5], in [10], in [11] and in [20] was “inactive” in each case. The outcome in experiment [2], in experiment [3], in [4], in experiment [6], in experiment [8] and in experiment [9] was inactive. The compound was called inactive in experiment [12], in [18], in [19], in [15] and in experiment [16]. In addition, the Potency in experiment [7] is 17.8 µM (active).
Take `CCCCOCC(C)O` (stereo not drawn): the Potency result in experiment [1], in experiment [5], in [7], in [10] and in [11] was “inactive” throughout. The compound was called inactive in [2], in [3], in [4], in [6], in experiment [8] and in experiment [9]. In addition, the compound was classed as inactive in [12], in [13], in [14], in experiment [15], in [16] and in experiment [17].
Regarding `CC1=C(C(=O)O)N2C(=O)[C@@H](NC(=O)[C@H](N)C3=CCC=CC3)[C@H]2SC1`, the Potency result in experiment [1], in experiment [5], in experiment [7], in experiment [10] and in experiment [11] was “inactive” in each case. In addition, the call in experiment [2], in [3], in experiment [4], in [6], in experiment [8] and in experiment [9] was inactive. The outcome in experiment [12], in [13], in experiment [14], in experiment [15] and in [17] was inactive.
`OCC1(CO)COCOC1`: the Potency entry in experiment [1], in [5], in [7], in experiment [10] and in [11] was “inactive” in each case. Moreover, the compound was classed as inactive in experiment [2], in [3], in experiment [4], in [6], in [8] and in experiment [9]. In addition, the compound was classed as inactive in experiment [12], in experiment [13], in [14], in [15], in experiment [16] and in [17].
On to `O=C(O)c1cc2ccccc2nc1C(=O)O`, for which the Potency entry in experiment [1], in [5], in experiment [7], in experiment [10] and in experiment [11] was “inactive” in each case. The call in [2], in [3], in [4], in experiment [6], in experiment [8] and in experiment [9] was inactive. In addition, the outcome in experiment [12], in [13], in [14], in [15], in experiment [16] and in [17] was inactive.
